From the supplement of paper PMC13380429

How the values were obtained:
[1] = test system: Vero E6 infected with SARS-CoV-2; test: morphology score (similarity to uninfected cells); higher = more like uninfected cells; settings: 24 h
[2] = test system: Vero E6 infected with SARS-CoV-2; test: SARS-CoV-2 infection rate relative to infected DMSO; higher = more infection, active = 60 or less; settings: 24 h

CCN(CC)Cc1ccc2cc(COC(=O)Nc3ccc(C(=O)NO)cc3)ccc2c1 [givinostat] (10 µM)
morphology score [1]: -0.215 | SARS-CoV-2 infection rate [2]: 112% (inactive)

NCCc1c[nH]cn1 [histamine] (10 µM)
morphology score [1]: -0.112 | SARS-CoV-2 infection rate [2]: 114% (inactive)

CC(C)(COP(=O)(O)OP(=O)(O)OC[C@H]1O[C@@H](n2cnc3c(N)ncnc32)[C@H](O)[C@@H]1OP(=O)(O)O)[C@@H](O)C(=O)NCCC(=O)NCCS [coenzyme-A] (10 µM)
morphology score [1]: 0.0234 | SARS-CoV-2 infection rate [2]: 102% (inactive)

CN1CCN(C(=O)C2C(C(=O)O)[C@H]3CC[C@@H]2O3)CC1 (stereo not given in full) (10 µM)
morphology score [1]: 0.0648 | SARS-CoV-2 infection rate [2]: 110% (inactive)

COc1cc2c(cc1OC)CN(C(=O)[C@@H](NCc1ccncc1)C(C)(C)C)CC2 (10 µM)
morphology score [1]: -0.115 | SARS-CoV-2 infection rate [2]: 105% (inactive)

CCC(=O)O[C@]1(C(=O)CO)CC[C@H]2[C@@H]3CCC4=CC(=O)CC[C@]4(C)[C@H]3CC[C@@]21C (10 µM)
morphology score [1]: 0.188 | SARS-CoV-2 infection rate [2]: 102% (inactive)

CCCCCCCCCCCCCCCC(=O)OC[C@H](COP(=O)([O-])OCC[N+](C)(C)C)OC(=O)CCCCCCCCCCCCCCC [colfosceril-palmitate] (10 µM)
morphology score [1]: 0.152 | SARS-CoV-2 infection rate [2]: 103% (inactive)

CC(C)(C)C#Cc1cc(N(C(=O)[C@H]2CC[C@H](C)CC2)[C@H]2CC[C@@H](O)CC2)c(C(=O)O)s1 (10 µM)
morphology score [1]: -0.117 | SARS-CoV-2 infection rate [2]: 107% (inactive)

COc1ccc2c(c1OC)C(=O)O[C@@H]2[C@H]1c2c(cc3c(c2OC)OCO3)CCN1C [noscapine] (10 µM)
morphology score [1]: -0.105 | SARS-CoV-2 infection rate [2]: 104% (inactive)

CC(C)(O)C(=O)Nc1ccc([N+](=O)[O-])c(C(F)(F)F)c1 [2-hydroxyflutamide] (10 µM)
morphology score [1]: 0.0933 | SARS-CoV-2 infection rate [2]: 108% (inactive)

C[C@H]1CCC/C=C/[C@@H]2C[C@H](O)C[C@H]2[C@H](O)/C=C/C(=O)O1 [brefeldin-A] (0.833333 µM)
morphology score [1]: 0.0397 | SARS-CoV-2 infection rate [2]: 107% (inactive)

O=c1cc(-c2ccccc2)oc2cc(O)c(O)c(O)c12 [baicalein] (10 µM)
morphology score [1]: 0.196 | SARS-CoV-2 infection rate [2]: 85% (inactive)

Cc1cn([C@H]2C[C@H](N=[N+]=[N-])[C@@H](CO)O2)c(=O)[nH]c1=O [zidovudine] (10 µM)
morphology score [1]: -0.144 | SARS-CoV-2 infection rate [2]: 108% (inactive)

CC1CS(=O)(=O)CCN1/N=C/c1ccc([N+](=O)[O-])o1 (stereo not given) [nifurtimox] (10 µM)
morphology score [1]: 0.0407 | SARS-CoV-2 infection rate [2]: 102% (inactive)

CNCc1ccc(-c2[nH]c3cc(F)cc4c3c2CCNC4=O)cc1 [rucaparib] (10 µM)
morphology score [1]: 0.234 | SARS-CoV-2 infection rate [2]: 83% (inactive)

CC(=O)O[C@]1(C(C)=O)CC[C@H]2[C@@H]3CCC4=CC(=O)CCC4=C3[C@@H](c3ccc(N(C)C)cc3)C[C@@]21C [Ulipristal acetate] (10 µM)
morphology score [1]: 0.286 | SARS-CoV-2 infection rate [2]: 104% (inactive)

Cc1c(Cn2c(C)nc3c(C(=O)O)cc(N4CCOCC4)cc32)cccc1C(F)(F)F (0.833333 µM)
morphology score [1]: -0.135 | SARS-CoV-2 infection rate [2]: 118% (inactive)

CC1(C)CCC(C)(C)c2cc(C3(c4ccc(C(=O)O)cc4)OCCO3)ccc21 (10 µM)
morphology score [1]: -0.00895 | SARS-CoV-2 infection rate [2]: 110% (inactive)

CCC(=O)NS(=O)(=O)c1ccc(-c2c(-c3ccccc3)noc2C)cc1 [parecoxib] (10 µM)
morphology score [1]: 0.0867 | SARS-CoV-2 infection rate [2]: 106% (inactive)

C[n+]1c2cc(N)ccc2cc2ccc(N)cc21.Nc1ccc2cc3ccc(N)cc3nc2c1 [acriflavine] (0.833333 µM)
morphology score [1]: 0.32 | SARS-CoV-2 infection rate [2]: 108% (inactive)

C=C1C[C@]23C[C@@]1(O)CC[C@H]2[C@@]12C=C[C@H](O)[C@@](C)(C(=O)O1)[C@H]2[C@@H]3C(=O)O (10 µM)
morphology score [1]: -0.0765 | SARS-CoV-2 infection rate [2]: 109% (inactive)

CC1C(=O)OC2C(O)C34C5CC(C(C)(C)C)C36C(OC(=O)C6O)OC4(C(=O)O5)C12O (stereo not given) [ginkgolide-B] (10 µM)
morphology score [1]: 0.264 | SARS-CoV-2 infection rate [2]: 93% (inactive)

c1cc2c(cc1C1CCCCC1)c1c3n2CCNC3CCC1 (stereo not given) [tetrindole] (0.833333 µM)
morphology score [1]: -6.12e-06 | SARS-CoV-2 infection rate [2]: 108% (inactive)

COC(=O)C(c1ccccc1)C1CCCCN1 (stereo not given) (10 µM)
morphology score [1]: 0.0486 | SARS-CoV-2 infection rate [2]: 114% (inactive)

Cc1ccc(-c2ccc(F)cc2COc2ccc(CCC(=O)O)cc2)cc1 (10 µM)
morphology score [1]: -0.174 | SARS-CoV-2 infection rate [2]: 100% (inactive)
